“And” between values parts separate entries of the source, which are not always exact repeats. Equal values may be shown once. Records with an inconclusive call do not appear. The source made the active and inactive calls. Unless noted, calls follow the shape of the dose curve; as a rule, active = well fitted curve in the direction sought with a large enough effect; inconclusive = small, poorly fitted or top-dose-only effect, or another doubt; inactive = no such curve, though single readings can be large; an effect the other way counts as inactive or inconclusive.

Experiment [1] deals with Cytochrome P450 2D6 (Homo sapiens) (UniProt P10635). In words: Cytochrome P450 family 2 subfamily D member 6 (CYP2D6) small molecule antagonists: luciferase biochemical (cell-free) qHTS assay (AID 1645840; active = well fitted curve in the direction sought with a large enough effect in the repeat runs; an effect the other way counts as inactive or inconclusive; also: nearly all actives have a fitted effect of over 55% in size; also: potency is read from the fitted curve at half-maximal effect; as to activity change, negative = inhibition: % is scaled to controls: 0 for no effect and ±100 for the full control effect). An outline of the steps: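 P450-Glo CYP2D6 system: proluciferin substrate converted by enzyme to luciferin, read by luminescence proportional to activity. Enzyme-substrate mix with compound 10 min at room temperature, then NADPH regeneration 1 h before detection reagent.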
Chain of Cytochrome P450 2D6 (Homo sapiens) (P10635 whole entry, looked up): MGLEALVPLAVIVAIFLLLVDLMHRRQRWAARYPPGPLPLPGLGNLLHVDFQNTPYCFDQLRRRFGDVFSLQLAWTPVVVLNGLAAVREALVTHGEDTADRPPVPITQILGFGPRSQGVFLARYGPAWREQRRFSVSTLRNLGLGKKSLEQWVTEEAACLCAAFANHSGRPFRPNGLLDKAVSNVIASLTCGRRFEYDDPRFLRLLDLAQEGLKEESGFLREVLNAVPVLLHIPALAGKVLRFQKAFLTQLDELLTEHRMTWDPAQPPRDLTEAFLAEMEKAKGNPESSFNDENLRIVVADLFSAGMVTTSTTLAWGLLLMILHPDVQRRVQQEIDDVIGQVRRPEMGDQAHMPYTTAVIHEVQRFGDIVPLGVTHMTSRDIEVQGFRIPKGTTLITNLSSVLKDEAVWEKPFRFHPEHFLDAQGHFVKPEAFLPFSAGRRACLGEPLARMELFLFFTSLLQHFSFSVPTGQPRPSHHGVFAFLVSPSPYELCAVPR
On the technique in general: qHTS replaces the single test concentration by a dilution series.

The nature of experiment [2]: Primary qHTS for inhibitors of nuclear receptor binding SET domain protein 2 (NSD2) in an isogenic RCH-ACV NSD2 p.E1099K mutant (9B) (AID 1645876). Also: nearly all actives have a fitted effect of over 70% in size. Also: potency is read from the fitted curve at half-maximal effect.
The nature of experiment [3]: Primary qHTS for inhibitors of nuclear receptor binding SET domain protein 2 (NSD2) in an RCH-ACV wild type WT cells (2C) (AID 1645877). Also: nearly all actives have a fitted effect of over 70% in size. Also: potency is read from the fitted curve at half-maximal effect.
The target in experiment [4] is Rap guanine nucleotide exchange factor 3 (Homo sapiens) (UniProt O95398). In words: Confirmatory qHTS for antagonist of cAMP-regulated guanine nucleotide exchange factor 3 (EPAC1) (AID 1645880).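 Also: plate controls were DMSO only for no effect and full effect of the ATA control for full effect; nearly all actives have a fitted effect of over 55% in size.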 An outline of the steps: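 Released BODIPY-GDP fluoresces less than Rap1-bound BODIPY-GDP; the signal is followed at 480/540 nm at 5-min intervals over 30 min, after 5 min at room temperature. Reactions contain 100 nM EPAC1, 250 nM RAP1B-BODIPY-GDP and 50 uM GDP; results are normalized to ATA and DMSO.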
Chain of Rap guanine nucleotide exchange factor 3 (Homo sapiens) (O95398 whole entry, looked up): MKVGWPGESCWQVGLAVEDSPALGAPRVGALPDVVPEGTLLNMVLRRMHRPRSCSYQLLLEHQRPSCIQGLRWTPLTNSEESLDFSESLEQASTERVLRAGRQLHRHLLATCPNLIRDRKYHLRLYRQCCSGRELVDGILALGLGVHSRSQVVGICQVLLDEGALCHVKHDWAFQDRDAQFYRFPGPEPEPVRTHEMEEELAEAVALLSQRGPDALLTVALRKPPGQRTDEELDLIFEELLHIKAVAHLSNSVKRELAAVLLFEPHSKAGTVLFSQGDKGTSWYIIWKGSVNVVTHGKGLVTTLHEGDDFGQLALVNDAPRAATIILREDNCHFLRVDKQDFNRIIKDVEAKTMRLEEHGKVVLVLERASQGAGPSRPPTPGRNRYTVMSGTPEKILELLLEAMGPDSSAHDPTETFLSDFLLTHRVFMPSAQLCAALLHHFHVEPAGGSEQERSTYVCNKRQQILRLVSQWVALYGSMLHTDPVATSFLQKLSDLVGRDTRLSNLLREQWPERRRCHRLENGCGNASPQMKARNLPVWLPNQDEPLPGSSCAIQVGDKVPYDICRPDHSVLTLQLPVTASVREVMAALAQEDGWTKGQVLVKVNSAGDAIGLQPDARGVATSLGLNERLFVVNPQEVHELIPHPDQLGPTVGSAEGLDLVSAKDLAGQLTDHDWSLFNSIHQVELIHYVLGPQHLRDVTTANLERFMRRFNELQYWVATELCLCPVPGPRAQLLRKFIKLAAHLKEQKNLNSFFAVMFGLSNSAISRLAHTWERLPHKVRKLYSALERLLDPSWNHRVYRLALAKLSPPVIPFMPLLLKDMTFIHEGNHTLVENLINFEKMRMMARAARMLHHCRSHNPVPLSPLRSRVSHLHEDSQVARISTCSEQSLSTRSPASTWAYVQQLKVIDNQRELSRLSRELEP

Experiment [5] shares this target. Briefly: Confirmatory qHTS for agonist of cAMP-regulated guanine nucleotide exchange factor 3 (EPAC1) (AID 1645881).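 Also: EPAC1 catalysed release of BODIPY-GDP from Rap1B seen as fluorescence loss; 100% = effect of cAMP agonist control; nearly all actives have a fitted effect of over 75% in size.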
The target of experiment [6] is Rap guanine nucleotide exchange factor 4 (Homo sapiens) (UniProt Q8WZA2). In words: Confirmatory qHTS for antagonist of cAMP-regulated guanine nucleotide exchange factor 4 (EPAC2) (AID 1645885). Also: nearly all actives have a fitted effect of over 25% in size. Also: potency is read from the fitted curve at half-maximal effect. As to activity change, negative = inhibition: % is scaled to controls: 0 for no effect and ±100 for the full control effect.
Chain of Rap guanine nucleotide exchange factor 4 (Homo sapiens) (Q8WZA2 whole entry, looked up): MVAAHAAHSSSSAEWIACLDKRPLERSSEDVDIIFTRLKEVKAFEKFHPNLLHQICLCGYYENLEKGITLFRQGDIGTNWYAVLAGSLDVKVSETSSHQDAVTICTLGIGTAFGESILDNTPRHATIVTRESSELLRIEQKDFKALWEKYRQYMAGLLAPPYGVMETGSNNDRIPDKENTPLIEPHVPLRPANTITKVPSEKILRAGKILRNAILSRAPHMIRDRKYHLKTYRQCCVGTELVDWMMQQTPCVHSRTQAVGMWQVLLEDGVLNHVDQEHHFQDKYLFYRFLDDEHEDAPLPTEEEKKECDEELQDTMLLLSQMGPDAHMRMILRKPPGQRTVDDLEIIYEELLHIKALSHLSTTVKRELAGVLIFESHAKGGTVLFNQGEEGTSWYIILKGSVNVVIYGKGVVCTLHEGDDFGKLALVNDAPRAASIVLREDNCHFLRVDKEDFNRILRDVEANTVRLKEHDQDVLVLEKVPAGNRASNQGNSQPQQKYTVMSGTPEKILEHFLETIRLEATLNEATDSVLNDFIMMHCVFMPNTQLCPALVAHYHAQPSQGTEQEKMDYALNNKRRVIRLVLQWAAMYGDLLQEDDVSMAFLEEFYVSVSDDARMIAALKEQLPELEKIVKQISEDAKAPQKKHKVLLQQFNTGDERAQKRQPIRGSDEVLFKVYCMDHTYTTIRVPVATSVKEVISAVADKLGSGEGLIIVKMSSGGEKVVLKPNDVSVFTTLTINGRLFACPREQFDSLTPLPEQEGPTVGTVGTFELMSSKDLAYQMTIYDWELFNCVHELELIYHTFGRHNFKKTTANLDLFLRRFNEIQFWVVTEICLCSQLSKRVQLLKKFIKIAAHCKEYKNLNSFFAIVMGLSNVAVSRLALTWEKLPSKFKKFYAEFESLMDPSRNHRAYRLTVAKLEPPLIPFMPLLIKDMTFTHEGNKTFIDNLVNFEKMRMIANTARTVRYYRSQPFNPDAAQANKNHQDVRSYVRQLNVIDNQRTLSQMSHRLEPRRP
In experiment [7] the target is Catechol O-methyltransferase (Homo sapiens) (UniProt P21964). In words: Confirmatory Screen for Target Class Profiling of Small Molecule Inhibitors of Methyltransferases (AID 1745852). As to activity change, negative = inhibition: % is scaled to controls: 0 for no effect and ±100 for the full control effect. The conditions noted are these: MTase-Glo luminescence, SAH detection, recombinant enzyme; measured here: COMT max response; stronger effect = lower value.
Chain of Catechol O-methyltransferase (Homo sapiens) (P21964 whole entry, looked up): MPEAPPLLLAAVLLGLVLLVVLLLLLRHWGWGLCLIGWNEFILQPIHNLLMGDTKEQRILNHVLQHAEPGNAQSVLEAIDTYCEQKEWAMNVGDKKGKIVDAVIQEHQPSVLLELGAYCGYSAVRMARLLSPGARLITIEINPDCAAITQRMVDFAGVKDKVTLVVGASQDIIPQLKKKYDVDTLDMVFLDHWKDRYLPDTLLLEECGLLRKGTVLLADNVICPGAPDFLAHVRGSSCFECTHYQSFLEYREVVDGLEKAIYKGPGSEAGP
For experiment [8], the target named is Guanidinoacetate N-methyltransferase (Homo sapiens) (UniProt Q14353). The experiment is described as above. The conditions noted are these: MTase-Glo luminescence, SAH detection, recombinant enzyme; at 57.3 µM (top of the series).
Experiment [9] has as its target Nicotinamide N-methyltransferase (Homo sapiens) (UniProt P40261). Described as above. The conditions noted are these: MTase-Glo luminescence, SAH detection, recombinant enzyme; measured here: NNMT max response; stronger effect = lower value.
Experiment [10] addresses Phenylethanolamine N-methyltransferase (Homo sapiens) (UniProt P11086). The experiment is described as above. The conditions noted are these: MTase-Glo luminescence, SAH detection, recombinant enzyme; measured here: PNMT max response; stronger effect = lower value.
Experiment [11] has as its target Rap guanine nucleotide exchange factor 4 (Homo sapiens) (UniProt Q8WZA2). Briefly: Confirmatory qHTS for agonist of cAMP-regulated guanine nucleotide exchange factor 4 (EPAC2) (AID 1645884).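 Also: nucleotide exchange releases bodipy-GDP from Rap1 and this lowers its fluorescence; % is scaled to controls: 0 for no effect and ±100 for the full control effect; nearly all actives have a fitted effect of over 65% in size.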
A short description of experiment [12]: NCATS anti-infectives library activity on HEK293 viability as a counter-qHTS vs the C. elegans viability qHTS (AID 1745854). Also: % is scaled to controls: 0 for no effect and ±100 for the full control effect. An outline of the steps:
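CellTiter-Glo luminescence, read on a CCD imager, scored viability of HEK293 cells after 24 hr compound exposure at 37C. Library tested in several concentrations, 1:5 steps, up to 41.7 uM; digitonin served as control.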

Chain of Phenylethanolamine N-methyltransferase (Homo sapiens) (P11086 whole entry, looked up): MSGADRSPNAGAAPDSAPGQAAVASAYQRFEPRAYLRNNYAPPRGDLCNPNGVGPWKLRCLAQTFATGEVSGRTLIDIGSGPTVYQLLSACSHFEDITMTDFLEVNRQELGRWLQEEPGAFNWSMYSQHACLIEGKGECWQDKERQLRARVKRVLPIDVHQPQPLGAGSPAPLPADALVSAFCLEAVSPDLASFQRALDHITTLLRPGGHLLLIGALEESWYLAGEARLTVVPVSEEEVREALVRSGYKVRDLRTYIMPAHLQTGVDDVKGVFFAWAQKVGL
Chain of Nicotinamide N-methyltransferase (Homo sapiens) (P40261 whole entry, looked up): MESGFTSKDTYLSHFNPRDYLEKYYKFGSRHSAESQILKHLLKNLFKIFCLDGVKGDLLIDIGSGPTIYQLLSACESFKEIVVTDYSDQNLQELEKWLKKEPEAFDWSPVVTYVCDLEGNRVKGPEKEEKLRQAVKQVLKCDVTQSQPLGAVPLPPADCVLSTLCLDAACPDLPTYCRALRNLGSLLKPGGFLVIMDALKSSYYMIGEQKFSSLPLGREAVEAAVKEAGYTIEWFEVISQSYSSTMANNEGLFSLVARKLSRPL

As for `c1ccc(CN(CC2=NCCN2)c2ccccc2)cc1`, the Potency in experiment [1] was 1.74 µM (active). Also, the Potency entry in [2] and in experiment [3] was “inactive” each time.
Turning to `O=C1Nc2ccc(Cl)cc2[C@@](C#CC2CC2)(C(F)(F)F)O1`, the Potency in experiment [1] is 27.5 µM (active); in experiment [2] it was 18.6 µM (active); in experiment [3] it was 20.9 µM (active) and 26.3 µM (active); in experiment [6], 44.1 µM (active). The Potency entry in [4] and in experiment [5] was “inactive” throughout. The activity in experiment [7] is -1.93%; in experiment [9] it was -43%; in [10] it was -2.33%. The activity change, negative = inhibition in experiment [8] turned out to be 0%.
For `Nc1ccc(S(=O)(=O)NC(=O)c2ccccc2)cc1`, the Potency result in experiment [1], in experiment [2] and in experiment [3] was “inactive” in each case.
With `OC[C@H]1O[C@@H](O[C@@H]2[C@@H](CO)O[C@](O)(CO)[C@H]2O)[C@H](O)[C@@H](O)[C@H]1O`, the Potency entry in experiment [1], in [2] and in [3] was “inactive” throughout.
For the molecule `Cn1cc[nH]c1=S`, the Potency entry in experiment [1], in experiment [2] and in experiment [3] was “inactive” throughout.
On to `Nc1ccc(S(=O)(=O)Nc2ccccc2)cc1`, for which the Potency entry in experiment [1], in [2] and in experiment [3] was “inactive” throughout.
For the molecule `C[C@H]1O[C@@H](n2cc(F)c(=O)[nH]c2=O)[C@H](O)[C@@H]1O`, the Potency entry in [1] was “inactive”. The Potency in experiment [2] and in [3] was 20.9 µM (active) each time.
Regarding `CC1(C)Oc2ccc(C#N)cc2[C@@H](N2CCCC2=O)[C@@H]1O`, the Potency entry in [1], in [4], in experiment [5], in experiment [11] and in experiment [6] was “inactive” each time.
Regarding `Cc1c(Cl)cccc1Nc1ccccc1C(=O)O`, the Potency entry in [1], in experiment [5] and in experiment [11] was “inactive” throughout. In addition, the Potency in experiment [6] was 44.1 µM (active).
For `Cc1ccc(C(C)C)cc2c(C)ccc1-2`, the Potency entry in [1] and in [2] was “inactive” in each case.
On to `O=C(O)Cc1sc(-c2ccccc2)nc1-c1ccc(Cl)cc1`, for which the Potency entry in experiment [1], in experiment [2] and in experiment [3] was “inactive” throughout.
Turning to `O=Cc1ccccc1C=O`, the Potency result in experiment [1], in [2] and in experiment [3] was “inactive” each time.
Regarding `CCC(=O)c1ccc(O)cc1`, the Potency entry in [1], in experiment [2] and in [3] was “inactive” throughout.
With `CC(C)(C)C(=O)NCCCC(=O)O`, the Potency result in experiment [1], in [2] and in experiment [3] was “inactive” in each case.
`NC(=O)NC(=O)Cc1ccccc1`: the Potency entry in experiment [1], in [2] and in [3] was “inactive” in each case.
Turning to `CN1[C@@H]2CC[C@H]1CC(OC(=O)C(O)c1ccccc1)C2` (stereo partly drawn), the Potency result in experiment [1], in [2] and in experiment [3] was “inactive” in each case.
In the case of `CCCCCCCCCCCCCCCCCCOCC(O)CO` (stereo not drawn), the Potency result in experiment [1], in experiment [2] and in [3] was “inactive” each time.
As to `Cc1ncc(COP(=O)(O)O)c(C=O)c1O`, the Potency result in experiment [1], in experiment [2] and in [3] was “inactive” each time. The outcome in experiment [12] is “inactive”.
Take `CC/C=C(\C(=O)N[C@@H]1C(=O)N2C(C(=O)OCOC(=O)C(C)(C)C)=C(COC(N)=O)CS[C@H]12)c1csc(N)n1`: the Potency result in experiment [1], in experiment [2] and in [3] was “inactive” each time.
As for `CC(=O)Nc1ccc(/C=N/NC(N)=S)cc1`, in experiment [1], the Potency result was “inactive”. The Potency in [2] is 21.1 µM (active); in [3] it was 16.8 µM (active).
On to `CCCCC/C(C=O)=C\c1ccccc1`, for which the Potency result in experiment [1], in experiment [2] and in experiment [3] was “inactive” each time.

(Values after PubChem BioAssay (NCATS).)
